Screening results (PubChem)
Most compounds without a hit are left out; they make up all but 3.2% or so of the library.
DAGLB inhibitor: blocks human DAGLB lipase activity | Q8NCG7 | inhibition, % at 5.17 µM | actives 0.059% (n = 340,000) | HEK293T DAGLB membrane lysate, EnzChek fluorogenic substrate; in the data active means inhibition above about 34%;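 further: 0% = enzyme with vehicle and 100% = wells lacking enzyme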
NadD inh: inhibitors of Staphylococcus aureus NadD. inhibition, % at 20 µM. purified NadD enzyme, colorimetric absorbance read-out. actives 0.78% (n = 360,000); in the data active means inhibition above about 26%
DSG3 Ab inh: inhibitors of pemphigus antibody binding to human desmoglein-3. P32926. DSG3-coupled beads, scFv-anti-DSG3-GFP binding, flow cytometry; hits give low values. binding (percent of control), % at 10 µM. actives 0.48% (n = 310,000);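 active means binding more than 3 SD below its plate's average and above zero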;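 further: hits lower antibody fragment binding to DSG3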
Target sequence (P32926 whole entry, looked up, the tested form may be a part): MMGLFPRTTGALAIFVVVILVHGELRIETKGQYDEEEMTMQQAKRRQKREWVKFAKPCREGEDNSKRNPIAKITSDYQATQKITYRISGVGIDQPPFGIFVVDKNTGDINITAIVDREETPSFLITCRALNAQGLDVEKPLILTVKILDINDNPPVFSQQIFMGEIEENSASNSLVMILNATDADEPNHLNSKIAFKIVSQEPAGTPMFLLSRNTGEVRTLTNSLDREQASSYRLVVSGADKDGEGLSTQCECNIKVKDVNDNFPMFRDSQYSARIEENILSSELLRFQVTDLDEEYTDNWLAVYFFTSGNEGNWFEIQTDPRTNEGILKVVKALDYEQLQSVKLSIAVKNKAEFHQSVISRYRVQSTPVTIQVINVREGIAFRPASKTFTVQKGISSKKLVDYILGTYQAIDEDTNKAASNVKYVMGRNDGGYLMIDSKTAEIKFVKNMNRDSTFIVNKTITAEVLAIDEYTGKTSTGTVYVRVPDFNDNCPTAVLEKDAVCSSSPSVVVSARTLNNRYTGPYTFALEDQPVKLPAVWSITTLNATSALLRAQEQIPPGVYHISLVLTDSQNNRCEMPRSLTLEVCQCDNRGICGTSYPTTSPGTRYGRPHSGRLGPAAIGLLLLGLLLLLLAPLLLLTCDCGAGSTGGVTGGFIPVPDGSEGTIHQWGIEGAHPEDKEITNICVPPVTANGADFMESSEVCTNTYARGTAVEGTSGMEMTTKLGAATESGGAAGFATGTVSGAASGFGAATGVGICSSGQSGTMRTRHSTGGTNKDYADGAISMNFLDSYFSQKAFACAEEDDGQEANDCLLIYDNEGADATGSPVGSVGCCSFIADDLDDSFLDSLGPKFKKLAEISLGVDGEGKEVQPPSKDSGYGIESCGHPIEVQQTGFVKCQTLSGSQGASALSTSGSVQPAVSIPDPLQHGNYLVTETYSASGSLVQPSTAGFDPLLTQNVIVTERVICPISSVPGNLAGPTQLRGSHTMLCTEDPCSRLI
MsrA act: activators of bovine methionine sulfoxide reductase A. actives 0.3% (n = 360,000). purified bovine MsrA, absorbance read-out. activation, % at 10.6 µM. AID 602163; in the data active means activation above about 7.5%;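 further: 0% = vehicle and 100% = reference activator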
rCAG binder: binds r(CAG) RNA repeats | r(CAG) RNA repeat, TO-PRO-1 dye displacement fluorescence | actives 1.3% (n = 370,000) | inhibition, % at 3 µM;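 active means inhibition above the plate cutoff, the mean of all test compounds on that plate plus 3 SD, cut at about 35% in these data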;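 further: 0% = DMSO alone and 100% = 100 µM mitoxantrone as full dye displacement; higher means more dye released from RNA so lower well fluorescence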
MsrA inh: inhibits bovine methionine sulfoxide reductase A | purified bovine MsrA, absorbance read-out | inhibition, % at 15.5 µM | actives 0.75% (n = 360,000); in the data active means inhibition above about 4.5%;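 further: 0% = vehicle wells with enzyme and 100% = reference inhibitor wells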
Active calls of the source: *; nt = no result given; ! = not active in a repeat.

SMILES | DAGLB inhibitor | NadD inh | DSG3 Ab inh | MsrA act | rCAG binder | MsrA inh
O=C(Cn1nnc(-c2ccccc2)n1)N/N=C/c1cc([N+](=O)[O-])c(Cl)cc1Cl | -0.7 | 22.8 | 73.7* | -12.6 | 1.3 | -0.7
COC(=O)C(=CC(=CN(C)C)C=C(C(=O)OC)C(=O)OC)C(=O)OC | 0.5 | -2.4 | nt | -5.3 | -1.9 | 4.5*
O=C(CSc1cccc[n+]1[O-])Nc1cc2c(cc1Cl)C(=O)c1ccccc1C2=O | 1.2 | 34.1* | 77.9 | 0.7 | 12.4 | 0.7
O=C(CCCN1C(=O)/C(=C/c2ccccc2Cl)SC1=S)NNC(=O)c1cccnc1 | -3.1 | 2.5 | 102.0 | -4.6 | 6.3 | 1.1
Cc1ccccc1NC(=O)Cc1nnc(SCC(=O)NC2CCCC2)n1C | -1.9 | -4.9 | 88.1* | -2.9 | -4.6 | 1.4
O=C(COC(=O)c1ccc(F)cc1F)Nc1cccnc1Cl | -2.1 | -0.4 | 100.0 | 1.3 | 1.6 | 0.7
Cc1ccsc1/C=N/n1c(-c2cc(-c3ccccc3)n[nH]2)n[nH]c1=S | 6.7 | 14.8 | nt | -0.4 | 28.5 | -0.8
COc1ccc(NC(=O)Nc2ccccc2SC)c(OC)c1 | 4.6 | 0.5 | -6.3* | -2.4 | -8.5 | -0.4
COc1cccc(/C=C/C(=O)c2cccc([N+](=O)[O-])c2)c1OC | 5.1 | -10.8 | 105.5 | -10.9 | 2.4 | 1.1
Cc1c(C(=O)Nc2ccc(OCc3ccccc3)cc2)cccc1[N+](=O)[O-] | -1.3 | -1.7 | 39.3* | -0.4 | 1.1 | -0.1
Cc1cc(C)c(C)c(S(=O)(=O)N2CCC(C(=O)Nc3ccccc3N3CCOCC3)CC2)c1C | 0.0 | 3.5 | 1.0* | 0.1 | -0.4 | -0.3
Cc1cn(CC(=O)NCCc2ccccn2)c(=O)[nH]c1=O | 0.1 | -2.6 | 107.8 | -1.9 | 1.5 | -0.4
O=C(Cn1cnc2c(NCc3ccccc3)ncnc21)NCCCN1CCCC1=O | -1.8 | -0.5 | 103.0 | 0.8 | 0.4 | 2.5
FC(F)(F)c1ccccc1Cc1c(-c2ccco2)nc2ccc(Cl)cn12 | nt | 13.0 | nt | -4.1 | 18.2 | 0.2
CN(c1ccc(C(=O)NC2CC3CCC2C3)cc1)S(C)(=O)=O (stereo not drawn) | 0.9 | -2.3 | 6.6* | -10.4 | 0.6 | -0.6
CCOc1cc(/C=C\c2[nH]c(=O)[nH]c(=O)c2[N+](=O)[O-])ccc1OC(C)CC (stereo not drawn) | nt | nt | nt | nt | 21.9 | 0.6
Nc1[nH]c(N=NC(=O)c2ccccc2O)c2ccccc12 | -4.0 | 2.7 | 107.6 | -10.3 | -2.6 | 4.6*
O=C(O)c1ccccc1-c1c2cc(I)c(=O)c(I)c-2oc2c(I)c(O)c(I)cc12 | -17.5 | 28.5*! | 86.1 | -7.2 | -76.3 | 2.1
Cc1ccc(S(=O)(=O)N(C)[C@H]2C[C@H]3c4cc(-c5ccccc5C)ccc4CCN3C[C@H]2[C@H](C)O)cc1 | nt | nt | nt | nt | 4.3 | nt
COc1cc(C2C(C(=O)c3ccco3)=C(O)C(=O)N2CCc2ccccc2)ccc1O (stereo not drawn) | 1.8 | 5.8 | 100.0 | -2.0 | 4.8 | 1.4
COc1ccccc1C(=O)n1ccc2ccc(-c3ccc4ccn(Cc5ccc(C#N)cc5)c4c3)cc21 | nt | nt | nt | nt | 16.1 | nt
Cc1nnc(SCC2=C(C(=O)O)N3C(=O)C(NC(=O)COc4ccccc4)C3SC2)s1 (stereo not drawn) | 2.6 | 6.7 | 93.2 | -0.5 | 20.9 | 1.2
CCc1nnc(NC(=O)CSc2nnc3c(n2)[nH]c2ccccc23)s1 | -0.7 | 0.5 | 31.6* | -15.2 | 1.2 | -0.3
C=CC(=O)Nc1cccc(Oc2ccnc3[nH]ccc23)c1 | 5.7 | 58.9* | 108.4 | -6.7 | nt | nt
Cc1occc1-c1nnc(SCC(=O)Nc2ccncc2)n1-c1ccccc1 | nt | nt | nt | nt | 9.3 | nt
SMILES | DAGLB inhibitor | NadD inh | DSG3 Ab inh | MsrA act | rCAG binder | MsrA inh
CC1=C(SCc2ccccc2)C(=O)c2ccccc2C1=O | -7.0 | 13.9 | 93.9 | 1.2 | 27.4 | 20.6*
Cc1nc2ccc(NC(=O)c3ccc(S(=O)(=O)N4CCOCC4)cc3)cc2s1 | -2.9 | 1.2 | 81.3* | -12.1 | 0.9 | 1.5
CCc1nnc(NC(=O)CSc2nncc(=O)n2N)s1 | -7.5 | -1.0 | 85.4* | -12.2 | 1.6 | -1.0
Cc1ccccc1Cn1cc(CN2[C@@H](C)COc3cc(Br)ccc3S2(=O)=O)nn1 | nt | nt | nt | nt | 0.3 | nt
CCCOc1ccc(C(=O)Nc2ccc(S(=O)(=O)Nc3cc(C)nc(C)n3)cc2)cc1 | 2.8 | -1.5 | 100.2 | -2.7 | 25.3 | -0.9
C[C@H](c1ccccc1)N1C[C@H](COCc2ccccc2)Oc2cc(N3CCC[C@@H]3CO)ccc2S1(=O)=O | nt | -5.8 | nt | -3.5 | 10.7 | 0.3
Cc1nc2c(C(=O)NCc3ccccc3)c[nH]n2c(=O)c1Cl | 6.7 | 5.1 | 99.6 | -2.3 | 41.4* | 3.9
O=C(NCc1ccco1)c1ccc(Cl)nc1 | -1.1 | -3.2 | 78.3* | -8.3 | 1.7 | 1.3
O=C1N/C(=N\N=C\c2ccco2)SC1Cc1ccccc1[N+](=O)[O-] (stereo not drawn) | 4.4 | 2.1 | 99.0 | -5.1 | 10.7 | 4.6*
CC(=O)N(Nc1ccccc1)c1ccccc1 | -1.2 | -0.7 | 67.3* | -2.2 | -1.8 | 3.5
Cc1nc(N)sc1-c1csc(Nc2ncccn2)n1 | 4.5 | 21.7 | -54.0* | -2.4 | 17.1 | -0.8
COc1ccc(/C=C2\Oc3cc(OCC(=O)N4CCC(C(=O)O)CC4)ccc3C2=O)c(OC)c1OC | -1.9 | 8.8 | 98.0 | 0.8 | 21.8 | 3.8
Cc1nc(NC(=O)/C=C/c2ccco2)sc1C | 4.3 | 2.0 | -3.5* | -11.3 | 4.0 | 2.5
O=C(NNC(=S)NC(=O)c1ccccc1[N+](=O)[O-])c1ccccc1O | nt | 8.4 | 96.8 | -4.1 | 2.0 | 3.8
CN(C)c1ccc(C=c2c3ccccc3n3c2cc(-c2ccc(Cl)cc2)[n+]3C)cc1 | 13.8 | 38.9* | nt | 14.5* | 23.9 | 4.2
COC(=O)C1CN(Cc2cn(Cc3ccc(OC)cc3)nn2)CCS(=O)(=O)N1Cc1ccc(Cl)cc1 (stereo not drawn) | nt | nt | nt | nt | 1.9 | nt
CCOc1cccc(C(=O)Nc2ccc(N3CCN(S(C)(=O)=O)CC3)cc2)c1 | -2.1 | -3.5 | -21.6* | -2.1 | -2.9 | -1.2
Cc1nc(NNC(=O)c2ccc(Cl)cc2Cl)cc(-c2ccccc2)n1 | 1.4 | 7.7 | 70.9* | 0.0 | 7.2 | 0.9
COC(=O)c1ccccc1NC(=O)CSc1nc(N)cc(=O)[nH]1 | 1.6 | 4.0 | 55.6* | -0.9 | 3.8 | 0.0
CCOC(=O)CC1=NN(c2ccccc2)C(=O)/C1=C\c1ccc(N(C)C)cc1 | 8.4 | -5.0 | 81.8 | -8.4 | 5.2 | 0.1
COc1ccc(CN(C)C(=O)c2cc(-c3ccccc3)nc3ccc(C)cc23)c(OC)c1 | -16.4 | 5.8 | 103.4 | -0.4 | 2.0 | 1.4
C#CCNC(=O)C[C@H]1C[C@@]2(C(=O)OC)C(=C[C@H](C(C)(C)C)O[C@@H]2C)N(CCCCCCCC)C1=O | nt | nt | nt | nt | 3.8 | 0.7
CC(C)Nc1nc(Nc2ccccc2Cl)c2sccc2n1 | nt | -8.5 | nt | -2.1 | 0.5 | 0.3
